Molecules are shown by their SMILES. Unmarked numbers belong to inactive results. Results filed as inconclusive are left out. Calls of active or inactive are those of the source. Unless noted, calls come from the whole dose curve; as a rule, active = well fitted curve in the direction sought with a large enough effect; inconclusive = small, poorly fitted or top-dose-only effect, or another doubt; inactive = no such curve, though single readings can be large; an effect the other way counts as inactive or inconclusive.

The nature of test [1]: P-glycoprotein substrates identified in KB-8-5-11 adenocarcinoma cell line, qHTS therapeutic library screen (AID 1346987). Note: nearly all actives have a fitted effect of over 65% in size. Note: potency is the fitted concentration of half-maximal effect. In a few lines:
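In this qHTS, P-gp-rich KB-8-5-11 cells received library compounds across a concentration range. Viability was quantified by luminescence after 72 h at 37 degree C.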

Test [2] in a line: Natriuretic polypeptide receptor (hNpr1) antagonism - Pilot counterscreen GloSensor control cell line (AID 1347045; calls by dose curve). The procedure, abridged:
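HEK293 cGMP-sensor cells; 2% GloSensor reagent 2 h RT; LOPAC compounds in 1:5 titrations 30-50 min; 50 uM SNP 20 min; luminescence pre-read and post-read.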
On the technique in general: A counterscreen serves to expose hits that act by an unwanted route or on another target.

Test [3] addresses Atrial natriuretic peptide receptor 2 (Homo sapiens) (UniProt P20594). Kind of test: Natriuretic polypeptide receptor (hNpr2) antagonism - Pilot subtype selectivity assay (AID 1347050; calls by dose curve). In a few lines:
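Read-out: GloSensor luminescence (CCD imager), baseline vs post-stimulation. HEK293 cells expressing hNpr2; compounds pre-incubated 30-50 min at ambient temperature; hNppC 1 nM final, 20 min.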

Test [4] in a line: NS1 protein of Zika virus - qHTS assay to identify small molecule inhibitors in human HEK 293 cells (AID 1347053). Note: nearly all actives have a fitted effect of over 55% in size. The procedure, abridged:
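In this cell-based screen, HEK 293 cultures received compound for one hour before Zika MR766 at MOI = 0.5. NS1 was quantified 24 hours later by TR-FRET, normalized to virus-free wells and infected wells.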

Test [5] has as its target T1, Tyrosine-protein phosphatase non-receptor type substrate 1 (Homo sapiens) + Leukocyte surface antigen CD47 (Homo sapiens) (UniProt P78324+Q08722). Kind of test: CD47-SIRPalpha protein protein interaction - LANCE assay qHTS validation (AID 1347057; active = well fitted curve in the direction sought with a large enough effect in the signal ratio, with a control signal flat, not every such curve was filed as active; the % refers to the signal ratio). In a few lines: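 Inhibition of soluble CD47/SIRPalpha ectodomain association by titrated compounds, measured as 665/615 nm time-resolved FRET ratio after sequential 30 min room-temperature incubations.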
(TR-FRET usually uses a lanthanide donor and a delayed reading to cut background.)

Test [6] has as its target T1, Tyrosine-protein phosphatase non-receptor type substrate 1 (Homo sapiens) + Leukocyte surface antigen CD47 (Homo sapiens). Description: CD47-SIRPalpha protein protein interaction - HTRF assay qHTS validation (AID 1347058; active = well fitted curve in the direction sought with a large enough effect in the signal ratio, not every such curve was filed as active; the % refers to the signal ratio). In a few lines: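 Soluble extracellular domains (6His-CD47, Avi-tag-biotinylated SIRPalpha) in PBS pH 7.4 with 0.05% IGEPAL CA-630. Compounds were preincubated 30 min at RT with CD47 and anti-His-Eu, then SIRPalpha and SAV-XL665 were added. TR-FRET 665/615 ratio.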

Test [7] has the same target. Description: CD47-SIRPalpha protein protein interaction - Alpha assay qHTS validation (AID 1347059).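 Note: bead proximity luminescence from CD47 binding SIRPalpha after compound preincubation with SIRPalpha.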 The procedure, abridged: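 In PBS (pH 7.4) with 0.05% IGEPAL CA-630, compound is preincubated with biotin-Avi-SIRPalpha ectodomain before His-CD47 ectodomain and affinity beads are added. Light-protected room-temperature incubations; AlphaScreen readout.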
Test [8] deals with Parathyroid hormone/parathyroid hormone-related peptide receptor (Homo sapiens) (UniProt Q03431). Kind of test: qHTS for PTHR1 Agonists: Optimization Screen against the NCGC LOPAC library (AID 1347079).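 Note: GloSensor cAMP luminescence in HEK-293 GP2 cells expressing human PTHR1 with IBMX.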 In a few lines: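 Signal increase flags agonism. GP2 cells, derived from HEK-293, express human PTHR1 and a GloSensor cAMP construct.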
Sequence of Parathyroid hormone/parathyroid hormone-related peptide receptor (Homo sapiens) (Q03431 whole entry, looked up): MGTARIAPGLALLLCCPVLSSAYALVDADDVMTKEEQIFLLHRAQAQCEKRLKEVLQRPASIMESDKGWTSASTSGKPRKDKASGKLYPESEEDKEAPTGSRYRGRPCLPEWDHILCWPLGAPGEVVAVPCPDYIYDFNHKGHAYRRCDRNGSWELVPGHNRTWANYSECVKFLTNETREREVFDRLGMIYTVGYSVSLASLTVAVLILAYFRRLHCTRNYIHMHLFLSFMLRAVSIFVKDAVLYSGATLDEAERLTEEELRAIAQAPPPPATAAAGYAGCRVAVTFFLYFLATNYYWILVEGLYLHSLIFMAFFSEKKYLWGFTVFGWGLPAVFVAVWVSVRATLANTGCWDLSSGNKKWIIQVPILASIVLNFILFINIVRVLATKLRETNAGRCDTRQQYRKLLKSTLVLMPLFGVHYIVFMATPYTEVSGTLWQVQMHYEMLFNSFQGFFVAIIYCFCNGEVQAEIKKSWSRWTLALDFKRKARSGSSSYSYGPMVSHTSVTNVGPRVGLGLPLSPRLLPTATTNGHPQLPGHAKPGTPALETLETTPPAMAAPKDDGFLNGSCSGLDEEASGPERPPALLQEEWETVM
On the technique in general: Quantitative high-throughput screening tests each substance at several concentrations.

A short description of test [9]: qHTS of pediatric cancer cell lines to identify multiple opportunities for drug repurposing: Primary screen for TC32 cells (AID 1347089). Note: nearly all actives have a fitted effect of over 60% in size. In a few lines: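 A viability screen of TC32 cells was run over 48 h, with primary MIPE doses spanning 0.78 nM–46 µM and NPC doses 0.59 nM–46 µM. ATP luminescence (CellTiter-Glo) served as the read-out.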
A short description of test [10]: qHTS of pediatric cancer cell lines to identify multiple opportunities for drug repurposing: Primary screen for DAOY cells (AID 1347090). Note: nearly all actives have a fitted effect of over 55% in size. In a few lines:
(§1)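 Eight- or eleven-point concentration series, 48 h treatment at 37 degrees C in growth media; readout CellTiter-Glo luminescence. Potency and efficacy were taken from the concentration-response curves.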

The nature of test [11]: qHTS of pediatric cancer cell lines to identify multiple opportunities for drug repurposing: Primary screen for SJ-GBM2 cells (AID 1347091). In a few lines:
as §1

The nature of test [12]: qHTS of pediatric cancer cell lines to identify multiple opportunities for drug repurposing: Primary screen for A673 cells (AID 1347092). Note: nearly all actives have a fitted effect of over 45% in size. In a few lines:
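Titration-based qHTS on A673 cells: MIPE compounds spanned 11 points (0.78 nM to 46 µM final), NPC compounds 8 points (0.59 nM to 46 µM final). Viability after 48 h was measured by ATP luminescence.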

Test [13] in a line: qHTS of pediatric cancer cell lines to identify multiple opportunities for drug repurposing: Primary screen for SK-N-MC cells (AID 1347093). The procedure, abridged: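 Metabolically active cells were quantified by ATP-dependent luminescence (CellTiter-Glo, 15 min at room temperature) following 48 h treatment. Cells had been plated at 500-1,000 per well and settled for 5 h beforehand.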

The nature of test [14]: qHTS of pediatric cancer cell lines to identify multiple opportunities for drug repurposing: Primary screen for BT-37 cells (AID 1347094). In a few lines: (§2)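 Readout: CellTiter-Glo luminescence, 48 h treatment. Controls DMSO (neutral) and bortezomib 2.3 µM final (positive). Potency and efficacy taken from primary-screen concentration-response curves.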
The nature of test [15]: qHTS of pediatric cancer cell lines to identify multiple opportunities for drug repurposing: Primary screen for NB-EBc1 cells (AID 1347095). In a few lines: as §2
Test [16] in a line: qHTS of pediatric cancer cell lines to identify multiple opportunities for drug repurposing: Primary screen for U-2 OS cells (AID 1347096). Note: nearly all actives have a fitted effect of over 50% in size. In a few lines: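 Cells (500-1,000/well) in growth media were settled 5 h at 37 degrees C, then given compounds for 48 h. Viability was read as CellTiter-Glo luminescence. Primary runs used MIPE at 11 points (0.78 nM-46 µM) and NPC at 8 points (0.59 nM-46 µM); follow-ups used 11 points.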

Test [17] deals with Atrial natriuretic peptide receptor 1 (Homo sapiens) (UniProt P16066). Kind of test: Natriuretic polypeptide receptor (hNpr1) antagonism - Pilot screen (AID 1347049; calls by dose curve;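 note: HEK293 cells with hNpr1 and GloSensor cGMP luciferase stimulated by 0.1 nM hNppA; agonist-evoked cGMP luminescence read 20 min after hNppA addition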). In a few lines: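 Cells expressing receptor plus cGMP biosensor are seeded and incubated overnight at 37C, then loaded with GloSensor reagent (2% final) at room temperature for 2 h. Library compounds go on for 30 min. A pre-read precedes agonist (hNppA, 0.1 nM final) and a 20-min readout.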
Sequence of Atrial natriuretic peptide receptor 1 (Homo sapiens) (P16066 whole entry, looked up): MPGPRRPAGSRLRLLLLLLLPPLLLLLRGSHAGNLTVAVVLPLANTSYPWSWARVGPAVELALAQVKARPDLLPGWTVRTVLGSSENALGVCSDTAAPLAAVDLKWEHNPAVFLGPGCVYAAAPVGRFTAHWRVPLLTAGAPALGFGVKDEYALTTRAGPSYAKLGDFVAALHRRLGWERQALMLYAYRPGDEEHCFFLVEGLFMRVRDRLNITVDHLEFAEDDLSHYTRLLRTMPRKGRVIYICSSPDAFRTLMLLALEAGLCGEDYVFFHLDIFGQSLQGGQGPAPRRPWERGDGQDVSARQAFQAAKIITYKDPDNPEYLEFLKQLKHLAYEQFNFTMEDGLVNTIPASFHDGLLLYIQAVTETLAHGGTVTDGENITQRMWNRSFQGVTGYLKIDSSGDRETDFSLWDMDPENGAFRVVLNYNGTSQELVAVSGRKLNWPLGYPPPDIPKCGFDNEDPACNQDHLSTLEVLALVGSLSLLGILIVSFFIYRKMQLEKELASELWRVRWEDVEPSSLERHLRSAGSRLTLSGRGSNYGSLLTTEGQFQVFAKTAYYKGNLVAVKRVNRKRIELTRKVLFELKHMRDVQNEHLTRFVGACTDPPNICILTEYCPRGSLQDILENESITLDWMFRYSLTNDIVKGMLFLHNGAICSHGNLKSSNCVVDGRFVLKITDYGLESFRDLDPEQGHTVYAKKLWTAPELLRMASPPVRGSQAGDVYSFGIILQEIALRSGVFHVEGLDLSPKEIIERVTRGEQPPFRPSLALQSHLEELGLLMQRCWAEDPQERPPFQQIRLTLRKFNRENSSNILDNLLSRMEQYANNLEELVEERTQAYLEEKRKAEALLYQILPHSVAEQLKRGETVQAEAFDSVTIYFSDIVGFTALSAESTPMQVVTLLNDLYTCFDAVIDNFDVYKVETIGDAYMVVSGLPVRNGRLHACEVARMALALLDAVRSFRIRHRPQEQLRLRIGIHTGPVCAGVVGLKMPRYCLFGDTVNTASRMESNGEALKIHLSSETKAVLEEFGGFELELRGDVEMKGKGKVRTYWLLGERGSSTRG

Test [18] can be described thus: P-glycoprotein substrates identified in KB-3-1 adenocarcinoma cell line, qHTS therapeutic library screen (AID 1346986). Note: nearly all actives have a fitted effect of over 60% in size. The settings on record: KB-3-1 parental cells viability, CellTiter-Glo, 72 h; at 44.5 µM (top of the series). The procedure, abridged:
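Using luminescence to quantify ATP, parental and P-gp-overexpressing KB cells were compared after 72 h compound titration. KB-8-5-11 was also run with the P-gp inhibitor tariquidar.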

Sequence of Atrial natriuretic peptide receptor 2 (Homo sapiens) (P20594 whole entry, looked up): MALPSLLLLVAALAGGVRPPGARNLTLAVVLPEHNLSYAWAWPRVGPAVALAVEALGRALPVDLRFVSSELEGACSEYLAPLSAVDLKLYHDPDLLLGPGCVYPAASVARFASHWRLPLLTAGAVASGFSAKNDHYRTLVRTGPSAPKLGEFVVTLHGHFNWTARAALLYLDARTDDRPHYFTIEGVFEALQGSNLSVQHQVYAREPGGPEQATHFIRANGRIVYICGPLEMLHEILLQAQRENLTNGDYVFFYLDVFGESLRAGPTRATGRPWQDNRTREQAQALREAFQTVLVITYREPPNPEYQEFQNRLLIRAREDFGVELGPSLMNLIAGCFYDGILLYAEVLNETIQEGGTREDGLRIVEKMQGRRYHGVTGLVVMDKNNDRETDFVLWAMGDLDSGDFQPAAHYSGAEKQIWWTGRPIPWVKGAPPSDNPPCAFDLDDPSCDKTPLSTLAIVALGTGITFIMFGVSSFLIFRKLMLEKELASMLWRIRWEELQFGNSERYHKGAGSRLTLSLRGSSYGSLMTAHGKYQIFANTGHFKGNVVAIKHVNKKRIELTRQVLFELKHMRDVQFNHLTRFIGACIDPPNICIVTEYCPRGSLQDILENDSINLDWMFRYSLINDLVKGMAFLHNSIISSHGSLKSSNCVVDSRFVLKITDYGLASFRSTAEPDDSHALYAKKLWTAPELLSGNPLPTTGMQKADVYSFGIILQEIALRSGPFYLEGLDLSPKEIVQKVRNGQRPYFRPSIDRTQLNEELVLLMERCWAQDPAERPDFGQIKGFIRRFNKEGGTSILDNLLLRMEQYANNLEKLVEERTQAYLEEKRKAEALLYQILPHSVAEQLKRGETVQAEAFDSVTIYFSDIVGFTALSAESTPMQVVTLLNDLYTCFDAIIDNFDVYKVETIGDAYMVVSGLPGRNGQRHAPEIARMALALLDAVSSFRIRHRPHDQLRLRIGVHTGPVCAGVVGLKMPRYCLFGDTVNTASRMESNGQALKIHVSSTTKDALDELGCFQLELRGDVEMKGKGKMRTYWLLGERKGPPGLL
T1 sequence (P78324 whole entry, looked up, the tested form may be a part): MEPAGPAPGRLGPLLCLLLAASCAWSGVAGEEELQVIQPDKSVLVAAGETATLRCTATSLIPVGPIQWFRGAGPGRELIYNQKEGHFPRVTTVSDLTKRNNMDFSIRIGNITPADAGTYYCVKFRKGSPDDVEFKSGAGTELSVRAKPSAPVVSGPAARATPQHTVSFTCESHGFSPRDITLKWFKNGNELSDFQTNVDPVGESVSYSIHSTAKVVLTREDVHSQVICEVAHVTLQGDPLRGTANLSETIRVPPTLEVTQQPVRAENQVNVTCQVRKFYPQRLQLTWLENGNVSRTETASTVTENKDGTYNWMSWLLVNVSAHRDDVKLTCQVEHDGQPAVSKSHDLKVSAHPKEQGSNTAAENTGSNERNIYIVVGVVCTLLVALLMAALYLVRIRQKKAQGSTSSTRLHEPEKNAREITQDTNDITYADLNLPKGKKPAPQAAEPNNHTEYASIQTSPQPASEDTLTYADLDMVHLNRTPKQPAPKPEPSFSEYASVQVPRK
T1 sequence (Q08722 whole entry, looked up, the tested form may be a part): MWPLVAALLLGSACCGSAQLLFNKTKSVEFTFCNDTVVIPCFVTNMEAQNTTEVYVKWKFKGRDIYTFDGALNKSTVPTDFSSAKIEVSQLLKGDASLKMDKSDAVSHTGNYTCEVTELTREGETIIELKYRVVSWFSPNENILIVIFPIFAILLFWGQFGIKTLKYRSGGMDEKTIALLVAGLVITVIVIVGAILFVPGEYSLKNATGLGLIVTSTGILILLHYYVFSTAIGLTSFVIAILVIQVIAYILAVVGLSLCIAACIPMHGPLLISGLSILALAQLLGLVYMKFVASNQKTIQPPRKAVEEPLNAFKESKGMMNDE

For `C[N+]1(CCCCC[N+]2(C)CCCC2)CCCC1`, the Potency entry in test [1], in test [4] and in test [7] was “inactive” in each case. Besides, the compound was called inactive in test [2], in [3], in test [5], in test [6] and in [8].
As for `CCOC(=O)c1cccc(N)c1`, the Potency result in test [1], in test [4], in [9], in [10], in [11] and in test [12] was “inactive” in each case. Besides, the Potency result in [13], in test [14], in [15] and in [16] was “inactive” throughout.
On to `CNCCC=C1c2ccccc2CCc2ccccc21`, for which the Potency in test [1] is 20.6 µM (active). For the same compound, the compound was classed as inactive in [17], in test [5], in test [6] and in test [8]. In addition, the Potency result in test [4] and in test [7] was “inactive” throughout.
Regarding `Cc1c(C(C)C)c(=O)n(-c2ccccc2)n1C`, the Potency result in [1], in test [4], in [9], in test [10], in test [11] and in test [12] was “inactive” in each case. Moreover, the Potency result in [13], in test [14], in test [15] and in test [16] was “inactive” throughout.
Take `N[C@H](CO)C(=O)O`: the Potency entry in test [1], in [4] and in test [7] was “inactive” throughout. Moreover, the outcome in test [2], in test [17], in test [3], in [5], in test [6] and in [8] was inactive.
In the case of `CCC(NC(C)C)C(O)c1ccc(O)c(O)c1` (stereo unspecified), the Potency result in test [1], in test [4] and in [7] was “inactive” throughout. The compound was classed as inactive in test [2], in [17], in test [3] and in test [5].
As to `COc1cc(/C=C/C(=O)O[C@H]2CC[C@]34C[C@]35CC[C@]3(C)[C@@H]([C@H](C)CCC=C(C)C)CC[C@@]3(C)[C@@H]5CC[C@H]4C2(C)C)ccc1O`, the Potency result in [1], in [4], in test [9], in test [10], in test [11] and in test [12] was “inactive” in each case. The Potency result in test [13], in [14], in [15] and in test [16] was “inactive” each time.
As to `C[C@]12CC[C@@H]3c4ccc(O)cc4CC[C@H]3[C@@H]1CC[C@@H]2O`, the Potency in test [1] is 6.51 µM (active). For the same compound, the result in [17], in [3] and in test [8] was inactive. Besides, the Potency entry in [4] is “inactive”.
Consider `CC(C)COC(=O)OCN1C(=O)CN(CCN2CC(=O)N(COC(=O)OCC(C)C)C(=O)C2)CC1=O`, for which the Potency result in [1], in test [4] and in [7] was “inactive” throughout. For the same compound, the outcome in test [2], in [17], in test [3], in test [5], in test [6] and in test [8] was inactive.
For the compound `CC(C)(C)NC(=O)[C@@H]1CN(Cc2cccnc2)CCN1C[C@@H](O)C[C@@H](Cc1ccccc1)C(=O)N[C@H]1c2ccccc2C[C@H]1O`, the Potency result in test [1], in test [4], in test [9], in test [10], in [11] and in test [12] was “inactive” each time. For the same compound, the Potency entry in [13], in test [14], in test [15] and in test [16] was “inactive” each time.
For the compound `OC[C@H]1O[C@H](O[C@]2(CCl)O[C@H](CCl)[C@@H](O)[C@@H]2O)[C@H](O)[C@@H](O)[C@H]1Cl`, the result in test [18] was inactive. Moreover, the Potency entry in [1], in [4], in [9], in test [10], in test [11] and in test [12] was “inactive” each time. The Potency result in [13], in test [14], in test [15] and in test [16] was “inactive” each time.
Consider `O=C(O)CCCCC(=O)O`, for which the Potency result in [1], in test [4], in [9], in test [10], in test [11] and in [12] was “inactive” in each case. The Potency result in [13], in test [14], in test [15] and in [16] was “inactive” throughout.

The values are drawn from PubChem BioAssay (NCATS).
